Read-out in experiment [1]: Interleukin 17F (IL17F), IL17F (gene 112744)
The experiment in a line: BSK_BT_xIL17F: BioMAP Diversity Plus: BT Assay for Interleukin 17F (IL17F) Biomarker Activity (AID 2284243). The conditions noted are these: primary human B cells with PBMC. In outline:
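Human PBMC co-cultured with B cells, compound exposure 24 h; secreted IL-17F quantified by Luminex xMAP, referenced to DMSO control. PBMC viability measured in parallel by Alamar Blue reduction.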

Read-out in experiment [2]: Actin alpha 1 (ACTA1), ACTA1 (gene 58)
The experiment in a line: BSK_MyoF_ACTA1: BioMAP Diversity Plus: MyoF Assay for Actin alpha 1 (ACTA1) Biomarker Activity (AID 2284244). The conditions noted are these: primary human lung fibroblasts. Put shortly: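 Cells were exposed to chemical for 24 h before a-SMA levels were quantified by ELISA in human lung fibroblasts. Increases were fitted against DMSO as negative control; parallel SRB staining (0.1% after 10% TCA fixation, 560 nm) assessed cytotoxicity.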

Read-out in experiment [3]: Interleukin 2 (IL2), IL2 (gene 3558)
The experiment in a line: BSK_BT_xIL2: BioMAP Diversity Plus: BT Assay for Interleukin 2 (IL2) Biomarker Activity (AID 2284245). The conditions noted are these: primary human B cells with PBMC. In outline:
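The BT system combines human B cells with peripheral blood mononuclear cells. Twenty-four hours after chemical dosing, secreted IL-2 was measured with xMAP bead technology, and responses were analyzed as increases over DMSO controls.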

Read-out in experiment [4]: Collagen IV, COL4A1 (gene 1282)
The experiment in a line: BSK_MyoF_CollagenIV: BioMAP Diversity Plus: MyoF Assay for Collagen IV Biomarker Activity (AID 2284247). The conditions noted are these: primary human lung fibroblasts. Put shortly: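 Human lung fibroblast system, 24 h chemical exposure. Endpoint: Collagen IV by ELISA, upward fit vs DMSO.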

Read-out in experiment [5]: Monokine induced gamma interferon (MIG), CXCL9 (gene 4283)
As to the kind of experiment: BSK_KF3CT_MIG: BioMAP Diversity Plus: KF3CT Assay for Monokine induced gamma interferon (MIG) Biomarker Activity (AID 2284248). The conditions noted are these: primary human keratinocytes with fibroblasts. Put shortly:
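Human keratinocyte–foreskin fibroblast co-culture; MIG measured by ELISA 24 h after chemical dosing, fitted upward versus DMSO. Cytotoxicity was assessed in parallel cultures by SRB total-protein staining read at 560 nm.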

Read-out in experiment [6]: Vascular cell adhesion molecule 1 (VCAM1), VCAM1 (gene 7412)
As to the kind of experiment: BSK_BF4T_VCAM1: BioMAP Diversity Plus: BF4T Assay for Vascular cell adhesion molecule 1 (VCAM1) Biomarker Activity (AID 2284249). The conditions noted are these: primary human bronchial epithelial cells with fibroblasts. Put shortly: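 Cell-surface VCAM-1 quantified by ELISA after 24 h chemical exposure of human bronchial epithelial/dermal fibroblast co-cultures, with SRB staining in parallel wells for cytotoxicity; DMSO baseline, positive-direction fitting.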

Read-out in experiment [7]: Interferon-inducible T-cell alpha chemoattractant (ITAC), CXCL11 (gene 6373)
The experiment in a line: BSK_hDFCGF_ITAC: BioMAP Diversity Plus: hDFCGF Assay for Interferon-inducible T-cell alpha chemoattractant (ITAC) Biomarker Activity (AID 2284251). The conditions noted are these: primary human foreskin fibroblasts. In outline: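 I-TAC levels were read by ELISA on human dermal foreskin fibroblast primary cultures 24 h after dosing, analysed against DMSO in the positive direction. Cytotoxicity was assessed alongside by sulforhodamine B total-protein staining.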

Read-out in experiment [8]: Plasminogen activator inhibitor-1 (PAI1), SERPINE1 (gene 5054)
The experiment in a line: BSK_KF3CT_PAI1: BioMAP Diversity Plus: KF3CT Assay for Plasminogen activator inhibitor-1 (PAI1) Biomarker Activity (AID 2284252). The conditions noted are these: primary human keratinocytes with fibroblasts. Put shortly: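 Cells (human keratinocytes co-cultured with foreskin fibroblasts) are exposed to test chemical for 24 h. PAI-1 is then measured by ELISA and analysed for signal gain against DMSO.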

Read-out in experiment [9]: Interleukin-8 (IL8), CXCL8 (gene 3576)
As to the kind of experiment: BSK_KF3CT_IL8: BioMAP Diversity Plus: KF3CT Assay for Interleukin-8 (IL8) Biomarker Activity (AID 2284254). The conditions noted are these: primary human keratinocytes with fibroblasts. Put shortly: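 Human keratinocyte/foreskin fibroblast co-culture dosed 24 h; IL-8 measured by ELISA relative to DMSO. Parallel cultures stained with SRB for total protein to flag cytotoxicity.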

Read-out in experiment [10]: Plasminogen activator inhibitor-1 (PAI1), SERPINE1 (gene 5054)
The experiment in a line: BSK_MyoF_PAI1: BioMAP Diversity Plus: MyoF Assay for Plasminogen activator inhibitor-1 (PAI1) Biomarker Activity (AID 2284256).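 For outcome: PAI-1 read 24 h after compound addition.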 The conditions noted are these: primary human lung fibroblasts. In outline: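 Primary human lung fibroblasts treated with chemical for 24 h; PAI-1 levels quantified by ELISA relative to DMSO. Cytotoxicity was assessed in parallel cultures by SRB total-protein staining (0.1% SRB after 10% TCA fixation, 560 nm).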

Read-out in another experiment: CD69, CD69 (gene 969)
The experiment in a line: BSK_IMphg_CD69: BioMAP Diversity Plus: IMphg Assay for CD69 Biomarker Activity (AID 2284257). The conditions noted are these: primary human endothelial cells with macrophages. Put shortly: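 Readout is ELISA for CD69 in primary human venular endothelial cell/macrophage co-culture, taken at 24 h post-dosing. SRB staining of parallel cultures gauged overt cytotoxicity; signal increase versus DMSO defined activity.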

Read-out in experiment [11]: Eotaxin 3, CCL26 (gene 10344)
As to the kind of experiment: BSK_BF4T_Eotaxin3: BioMAP Diversity Plus: BF4T Assay for Eotaxin 3 Biomarker Activity (AID 2284258). The conditions noted are these: primary human bronchial epithelial cells with fibroblasts. Put shortly: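 ELISA measurement of Eotaxin-3 after 24 h chemical exposure in a bronchial epithelial/dermal fibroblast co-culture, with DMSO as baseline. Parallel SRB staining (0.1% SRB after 10% TCA fixation, 560 nm) flagged overt cytotoxicity.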

Read-out in experiment [12]: Monocyte Chemoattractant Protein-1 (MCP1), CCL2 (gene 6347)
The experiment in a line: BSK_BF4T_MCP1: BioMAP Diversity Plus: BF4T Assay for Monocyte Chemoattractant Protein-1 (MCP1) Biomarker Activity (AID 2284259). The conditions noted are these: primary human bronchial epithelial cells with fibroblasts. Put shortly: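 MCP-1 ELISA readout taken 24 h after dosing in the BF4T system (bronchial epithelial cells plus dermal fibroblasts). Parallel SRB total-protein staining flagged cytotoxicity; DMSO served as baseline, positive fitting direction.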

Read-out in experiment [13]: Intercellular Adhesion Molecule 1 (ICAM1), ICAM1 (gene 3383)
As to the kind of experiment: BSK_BF4T_ICAM1: BioMAP Diversity Plus: BF4T Assay for Intercellular Adhesion Molecule 1 (ICAM1) Biomarker Activity (AID 2284260). The conditions noted are these: primary human bronchial epithelial cells with fibroblasts. Put shortly: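 ICAM-1 levels measured by ELISA after 24 h chemical treatment of bronchial epithelial cell/dermal fibroblast co-cultures, read against DMSO baseline. Overt cytotoxicity checked in parallel cultures by sulforhodamine B staining.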

Read-out in experiment [14]: Interleukin-8 (IL8), CXCL8 (gene 3576)
As to the kind of experiment: BSK_MyoF_IL8: BioMAP Diversity Plus: MyoF Assay for Interleukin-8 (IL8) Biomarker Activity (AID 2284261). The conditions noted are these: primary human lung fibroblasts. Put shortly:
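Human lung fibroblast (MyoF system) cultures dosed for 24 h, then IL-8 measured by ELISA. Response taken relative to DMSO; parallel SRB total-protein staining for cytotoxicity.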

Read-out in another experiment: CD90, THY1 (gene 7070)
As to the kind of experiment: BSK_BF4T_CD90: BioMAP Diversity Plus: BF4T Assay for CD90 Biomarker Activity (AID 2284262). The conditions noted are these: primary human bronchial epithelial cells with fibroblasts. Put shortly:
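CD90 levels by ELISA after 24 h treatment of human bronchial epithelial cell/dermal fibroblast cultures, analysed versus DMSO. Overt cytotoxicity checked in parallel cultures by sulforhodamine B staining.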

Read-out in experiment [15]: Collagen I, COL1A1 (gene 1277)
As to the kind of experiment: BSK_hDFCGF_CollagenI: BioMAP Diversity Plus: hDFCGF Assay for Collagen I Biomarker Activity (AID 2284250). The conditions noted are these: primary human foreskin fibroblasts. In outline: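 Collagen I ELISA, primary human foreskin fibroblasts, 24 h chemical exposure, DMSO = negative control/baseline, positive fitting direction.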

Read-out in experiment [16]: Macrophage Inflammatory Protein-1 Alpha (MIP1a), CCL3 (gene 6348)
The experiment in a line: BSK_IMphg_MIP1a: BioMAP Diversity Plus: IMphg Assay for Macrophage Inflammatory Protein-1 Alpha (MIP1a) Biomarker Activity (AID 2284255). The conditions noted are these: primary human endothelial cells with macrophages. Put shortly: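 MIP-1a protein levels were quantified by ELISA after 24 h treatment of human endothelial cell–macrophage co-cultures, compared with DMSO. Parallel cultures were fixed with TCA and stained with 0.1% SRB to gauge overt cytotoxicity.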

A structure can be active in one record and inactive in another. Calls of active or inactive are those of the source. Rule for the calls: active = hit-call score of the fitted dose curve at least 0.9, where 1 is the maximum; inactive = score below 0.9.

One may read the AC50 as the concentration giving half of the maximal activity seen. For the compound `O=C(O)C(F)(F)C(F)(F)C(F)(F)OC(F)(C(F)(F)F)C(F)(F)F`, the outcome in experiment [1], in [2], in [3], in experiment [4], in [5] and in experiment [6] was inactive. The outcome in experiment [7] is “inactive”; in experiment [8], “inactive”; in experiment [9], “inactive”; in [10] it was “inactive”; in the experiment with CD69, CD69 (gene 969), “inactive”; in experiment [11], “inactive”. For the same compound, the outcome was “inactive” in experiment [12]; “inactive” in experiment [13]; “inactive” in [14]; “inactive” with CD90, THY1 (gene 7070). Also, the results for the AC50 in [9] and in experiment [12] were 16.5 µM (active) and 5.77 µM (active), respectively.

With `O=C(c1ccccc1)c1ccc(O)cc1O`, the result in experiment [1], in experiment [2], in experiment [3], in experiment [4], in experiment [10] and in experiment [14] was inactive.

With `O=S(=O)(O)CCC(F)(F)C(F)(F)C(F)(F)C(F)(F)F`, the outcome in experiment [1], in [2], in [3], in experiment [4], in experiment [5] and in experiment [6] was inactive. The outcome in experiment [15] is “inactive”; in [7] it was “inactive”; in experiment [8], “inactive”; in [9] it was “inactive”; in [10], “inactive”; in the experiment with CD69, CD69 (gene 969), “inactive”. Further, the outcome in [11] was “inactive”; in [12], “inactive”; in experiment [13] it was “inactive”; in experiment [14] it was “inactive”; with CD90, THY1 (gene 7070) it was “inactive”. Also, the AC50 in experiment [7] was 0.931 µM (active).

For the compound `O=C1C=CC(=O)N1c1ccc(Cc2ccc(N3C(=O)C=CC3=O)cc2)cc1`, the AC50 in experiment [1] is 2.45 µM (active); in experiment [2], 2.79 µM (active); in experiment [3] it was 4.5 µM (active); in experiment [4], 1.99 µM (active); in [10], 5.09 µM (active). Besides, the result in experiment [14] was inactive.

With `O=C(F)C1(F)C(F)(F)C(F)(F)C(F)(F)C(F)(F)C1(F)F`, the result in [1], in experiment [2], in experiment [3], in experiment [4], in [5] and in [6] was inactive. For the same compound, the outcome in experiment [7] is “inactive”; in experiment [8] it was “inactive”; in experiment [9], “inactive”; in experiment [16], “inactive”; in experiment [10], “inactive”; in the experiment with CD69, CD69 (gene 969), “inactive”. In addition, the outcome was “inactive” in experiment [11]; “inactive” in [12]; “inactive” in experiment [13]; “inactive” in experiment [14]; “inactive” in the experiment with CD90, THY1 (gene 7070).

As for `CC(C)CCCC(C)CCO` (stereo not given), the outcome in experiment [1], in [3], in [4], in [10] and in experiment [14] was inactive. In addition, the AC50 in experiment [2] is 30.9 µM (active).

On to `CCN(CC)c1ccc(C=O)c(O)c1`, for which the result in [1], in experiment [2], in [3], in experiment [4] and in experiment [14] was inactive. Also, in experiment [10], the AC50 is 20 µM (active).

`C[C@]12CC[C@H]3C(=CCc4cc(O)ccc43)[C@@H]1CCC2=O`: the AC50 in experiment [1] is 20 µM (active). In addition, the result in experiment [2], in experiment [3], in experiment [4], in experiment [10] and in [14] was inactive.

On to `CCN(CC)c1ccc2c(c1)Oc1cc(N(CC)CC)ccc1C21OC(=O)c2ccccc21`, for which the result in experiment [1], in experiment [2], in experiment [3], in [4], in experiment [10] and in experiment [14] was inactive.

For `OC(O)C(F)(F)C(F)(F)F`, the result in experiment [1], in [2], in [3], in [4], in experiment [5] and in experiment [6] was inactive. The outcome in experiment [7] was “inactive”; in experiment [8] it was “inactive”; in [9], “inactive”; in experiment [10] it was “inactive”; with CD69, CD69 (gene 969), “inactive”; in [11] it was “inactive”. Besides, the outcome in [12] is “inactive”; in experiment [13], “inactive”; in experiment [14], “inactive”; with CD90, THY1 (gene 7070) it was “inactive”.

Source of the values: PubChem BioAssay (EPA / NIEHS).
